# According to PMC6522510 (Nature Communications, 2019):
# What was measured:
# Settings in all cases: 72 h, relative to cycloheximide control, log10 luminescence
# CHRF288-11 = system: CHRF288-11
# CMK = system: CMK
# CMS = system: CMS
# M07e = system: M07e
# ML-2 = system: ML-2
# MOLM-13 = system: MOLM-13
# MV4-11 = system: MV4-11
# U937 = system: U937
structure (smiles),measurement,setting,value
"C[C@]12CC[C@@H]3c4ccc(OC(=O)N(CCCl)CCCl)cc4CC[C@H]3[C@@H]1CC[C@@H]2OP(=O)(O)O [SJ000518944-1, ES[…] SODIUM]",CHRF288-11 %inh,CHRF288-11,1.087%
same,CMK %inh,CMK,-3.517%
same,CMS %inh,CMS,-0.5738%
same,M07e %inh,M07e,1.122%
same,ML-2 %inh,ML-2,0.1396%
same,MOLM-13 %inh,MOLM-13,1.341%
same,MV4-11 %inh,MV4-11,2.919%
same,U937 %inh,U937,-1.233%
